Measurements as given in the supplement of paper PMC10338343.
± gives the standard deviation. Whole data set: some 8,200 sequences, median “pre-steady-state target cleavage rate” near 0.024, cut for the highest 2% near 1.3. For the sample, the highest values were picked, then their nearest neighbours and some sequences at random.

System: MIWI (PIWIL1) piRISC loaded with L1MC piRNA (30 nt)
Assay: pre-steady-state target cleavage rate (min^-1); MIWI and MILI are mouse PIWI proteins and EfPiwi is from a freshwater sponge; tags in brackets are library labels; higher = faster piRNA-guided slicing of the target
Settings: guide: L1MC piRNA 5'p-UAACUAAAUACUAUGCAAGCUGUAGGUCCU
Summary of the method: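 With or without 500 nM GTSF1 partner protein, 1 nM active affinity-purified piRISC carrying one synthetic guide was mixed with 0.1 nM transcribed, DNA-blocked target RNA library in HEPES–potassium acetate buffer at 33 °C for 0–8 or 0–960 min. Uncleaved targets were sequenced and normalised to depth and to weakly complementary targets, three trials were pooled, and k3 was capped at 0.0001 min^-1. The pre-steady-state cleavage rate came from a burst-and-steady-state fit.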

[1] = auxiliary factor: 500 nM mouse GTSF1
[2] = auxiliary factor: none (no GTSF1)

| Sequence | pre-steady-state target cleavage rate [1] | pre-steady-state target cleavage rate [2] |
| --- | --- | --- |
| UCCUGGUACAGCUUGCAUAGUAUUUAGUCUA | 0.0829 ± 0.026 | 0.00718 ± 0.0028 |
| UCCACGAUCAGCUUGCAUAGUAUUUAGUAA | 1.09 ± 0.079 | 0.0387 ± 0.009 |
| UCCACCUACAGCAUGGAUAGUAUUUAGUUA | 1.34 ± 0.062 | 0.0231 ± 0.0039 |
| UCGACCUACAGCUUGCAUAUUAUUUAGUUA | 1.5 ± 0.072 | 0.0515 ± 0.013 |
| AGGACCUACAGCAACCAUAGUAUUUAGUUA | 0.426 ± 0.039 | – |
| UGGAGCUACAGCUUGCAUAGUAUUUAGUAA | 0.953 ± 0.06 | 0.0465 ± 0.0085 |
| UCCUCCUACUGCUUGCAUAGUAUUUAGAUA | 0.185 ± 0.024 | 0.0115 ± 0.002 |
| UGGAGGAACAGCUUGCAUAGUAUUUAGUAA | 0.754 ± 0.05 | 0.0519 ± 0.012 |
| UCCACCUACAGCUUGCGAUAGUAUUUAGUUA | 0.0565 ± 0.018 | – |
| UCCUGCUACAGCUUGCAUAGAAAUUAGUUA | 0.2 ± 0.021 | 0.00609 ± 0.0021 |
| UCCUGCUACAGCUUCCAUAGAAUUUAGUUA | 0.0338 ± 0.013 | – |
| UCCUCCUACAGCUUGCAUUGAAUUUAGUUA | 0.183 ± 0.018 | 0.00617 ± 0.0025 |
| AGGACCUACAGCUUGCAUAGUAAAAAGUUA | 0.489 ± 0.058 | 0.00574 ± 0.0034 |
| AGGACCUACAGCAUGCAUAGUAUUUAGUAA | 0.986 ± 0.075 | 0.0556 ± 0.014 |
| UCCACCUGCAGCUUGCAUAGUAUUUAGUUA | 1.15 ± 0.13 | 0.0541 ± 0.011 |
| UCCUGGAUCAGCUUUGCAUAGUAUUUAGUUA | 1.05 ± 0.053 | 0.0153 ± 0.004 |
| UCCACCUACAGCUUGCAUAGAAUUUACAAA | 0.308 ± 0.054 | – |
| UCCUGGAUGAGCUUGCAUAGUAUUUAUUUA | 0.267 ± 0.055 | 0.025 ± 0.0077 |
| AGGAUCCUACAGCUUGCAUAGUAUUUAGUUA | 1.4 ± 0.068 | 0.118 ± 0.023 |
| UCCUGGAUGUCCUUGCAUAGUAUUGAGUUA | 0.142 ± 0.031 | 0.00653 ± 0.0024 |
| UCCUGGUACAGUUUGCAUAGUAUUUAGUUA | 0.706 ± 0.044 | 0.0392 ± 0.0063 |

| Sequence | pre-steady-state target cleavage rate [1] | pre-steady-state target cleavage rate [2] |
| --- | --- | --- |
| AGGACCUAAGCUUGCAUAGUAUUUAGUUA | 1.05 ± 0.071 | 0.0685 ± 0.013 |
| UCCUGCUACAGCUUGCAUAGAAUUUACAAA | 0.309 ± 0.065 | – |
| UCGACUUACAGCUUGCAUAGUAUUUAGUUA | 1.56 ± 0.045 | 0.0755 ± 0.013 |
| AGGAGCUACACCUUGCAUAGUAUUUAGUUA | 1.36 ± 0.044 | 0.0609 ± 0.012 |
| UCCUGCUUGUGCUUGCAUAGUAUUUACAAA | 0.0637 ± 0.014 | 0.00366 ± 0.0024 |
| UCCUGGUACAGCUUGCAUAGUUUAUAGUUA | 0.0594 ± 0.017 | 0.0135 ± 0.004 |
| UCGACCUACAGCUUGGUUAGUAUUUUCAAA | 0.0241 ± 0.0089 | – |
| UCCUGGAUGAGGUUGCAUAGUAUUUAGUUA | 0.274 ± 0.022 | 0.00581 ± 0.0018 |
| UCCUGCUACAGCUACCAUAGUAUUUAGUUA | 0.337 ± 0.032 | – |
| AGGAGCUACAGCUUGGAUAGUAUUUAGUUA | 1.17 ± 0.081 | 0.0558 ± 0.0094 |
| UCCUCCUACAGCUUGCAAAGUAUUUAGUUA | 1.14 ± 0.039 | 0.0317 ± 0.0066 |
| UCCUGGUACACCUUGCAUAGUAUAUAGUUA | 0.555 ± 0.09 | 0.00685 ± 0.0027 |
| UGGACCUACAGCAUGCUUAGUAUUUAGUUA | 0.877 ± 0.056 | 0.0147 ± 0.0037 |
| UCCUGGUUCAGCUUGCAUAGUAUUUAGUUA | 0.972 ± 0.042 | 0.0721 ± 0.016 |
| UGGACCUACAGCUUGGCAUAGUAUUUAGUUA | 1.01 ± 0.26 | 0.0197 ± 0.0048 |
| ACCUCCUACAGCUUGCAUAGUAUUUAGAAA | 0.54 ± 0.061 | 0.00602 ± 0.0029 |
| UGGACCUACAGCUUGCAUACUAAUUAGUUA | 0.154 ± 0.01 | 0.00958 ± 0.0024 |
| UCGACCUACAGCUUGCAUACAAUUUAGUUA | 0.0219 ± 0.0076 | 0.00334 ± 0.0025 |
| UGGACCUACAGCUUCGCAUAGUAUUUAGUUA | 1.43 ± 0.1 | 0.0229 ± 0.0062 |
| UGGACCUACAGCUUGCAUAGUAUUUAGUUUA | 1.56 ± 0.086 | 0.075 ± 0.014 |
| UGGAGCAACAGCUUGCAUAGUAUUUAGUUA | 1.39 ± 0.044 | 0.0851 ± 0.016 |

| Sequence | pre-steady-state target cleavage rate [1] | pre-steady-state target cleavage rate [2] |
| --- | --- | --- |
| AGGCACCUACAGCUUGCAUAGUAUUUAGUUA | 2.18 ± 0.8 | 2.2 ± 1.8 |
| AGGACCUACAGCUUGCAUAGUAUUAUAGUUA | 1.05 ± 0.078 | 0.0707 ± 0.015 |
| UCCUGGAUGUGCUUGACAUAGUAUUUAGUUA | 0.0551 ± 0.0082 | – |
| UGGACGAACAGCUUGCAUAGUAUUUAGUUA | 1.17 ± 0.036 | 0.0856 ± 0.015 |
| UCGACCUACAGCUUCCAUAGUAAUUAGUUA | 0.0526 ± 0.017 | – |
| UGCACCUACAGCUUGCAAAGUAUUUAGUUA | 1.23 ± 0.08 | 0.0409 ± 0.0074 |
| UCCUGCUACACGAUGCAUAGUAUUUAGUAA | 0.396 ± 0.032 | – |
| UCGACCUACAGCUGCAUAGUAUUUAGUUA | 1.3 ± 0.079 | 0.00665 ± 0.0025 |
| UCCUGGACCAGCUUGCAUAGUAUUUAGUUA | 0.915 ± 0.048 | 0.0367 ± 0.0074 |
| AGGACCUACAGCUUGCAAAGUAUUUAGUUA | 1.26 ± 0.053 | 0.0478 ± 0.0089 |
| UCCACCUACAGCUUGCAUAGUACUUUAGUUA | 0.447 ± 0.035 | 0.00964 ± 0.0027 |
| UCGACCUACAGCUUGCAUGGUAUUUAGUUA | 1.73 ± 0.084 | 0.0512 ± 0.011 |
| UGGACCUACGCUUGCAUAGUAUUUAGUUA | 1.4 ± 0.081 | 0.046 ± 0.008 |
| UCGACCUACAGCUGUGCAUAGUAUUUAGUUA | 1.42 ± 0.073 | 0.0386 ± 0.0081 |
| UCGACCUACAGCUUGCAAAGUAUUUAGUAA | 0.99 ± 0.053 | 0.0245 ± 0.0048 |
| UGGACCUACAGGUUGCAUAGUAUAUAGUUA | 0.549 ± 0.056 | 0.0198 ± 0.0053 |
| UCGACCUACAGCCUGCAUAGUAUUUAGUUA | 1.41 ± 0.038 | 0.0857 ± 0.015 |
| UCCUGGAACAGUUGCAUAGUAUUUAGUUA | 0.337 ± 0.022 | 0.00545 ± 0.0021 |
| UCCACCUUGUGCUUGCAUAGUAUUUACAAA | 0.0809 ± 0.013 | – |
| UGGACCUACAGCUUGCAUAGUUUUUACUUA | 0.0927 ± 0.013 | 0.0125 ± 0.0027 |
| AGGACCUACAGCUUGCAUAGAAUUUUGUUA | 0.501 ± 0.047 | 0.0183 ± 0.0047 |
